CYP2C9 act – increases human cytochrome P450 2C9 activity | activation factor at 5 µM | recombinant CYP2C9, luciferin-H conversion, luminescence; hits give high values; factor 1 = untreated enzyme, 0 = blocked | hit rate 1.4% among 96,000 | AID 1024;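 active means activation factor of 2 or more for CYP2C9 at a 5 µM dose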
Target sequence (P11712 whole entry, looked up): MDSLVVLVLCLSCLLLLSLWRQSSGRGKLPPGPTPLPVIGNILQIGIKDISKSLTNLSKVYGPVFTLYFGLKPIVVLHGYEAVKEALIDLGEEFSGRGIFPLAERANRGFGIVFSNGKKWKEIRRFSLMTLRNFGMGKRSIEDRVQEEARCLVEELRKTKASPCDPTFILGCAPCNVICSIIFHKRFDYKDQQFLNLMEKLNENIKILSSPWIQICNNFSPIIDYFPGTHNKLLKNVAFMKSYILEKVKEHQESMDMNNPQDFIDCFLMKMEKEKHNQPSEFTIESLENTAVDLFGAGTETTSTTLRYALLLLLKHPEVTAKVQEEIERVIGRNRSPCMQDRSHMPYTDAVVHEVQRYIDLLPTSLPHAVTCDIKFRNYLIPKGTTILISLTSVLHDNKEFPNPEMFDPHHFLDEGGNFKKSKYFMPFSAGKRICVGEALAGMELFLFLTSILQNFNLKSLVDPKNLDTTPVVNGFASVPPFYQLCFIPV
CYP2C19 inh – inhibitors of human CYP2C19. CYP2C19 Supersomes, luciferin-H EGE luminescence, 30 min. inhibition, % at 5 µM. hit rate 21% among 96,000. AID 778;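 active means CYP2C19 inhibition above a set limit at 5 µM in the primary screen, cut at about 50% in these data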
CYP2C19 act – cytochrome P450 2C19 (human) activation | 96,000 tested, under 10 active | P33261 | recombinant CYP2C19, luciferin-H EGE luminescence; hits give high values; 0 = fully inhibited enzyme, 1 = untreated enzyme | activation factor at 5 µM | AID 1025;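 active means activation factor of at least 2 at 5 µM in the primary screen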
Cav3 T inh – human Cav3.2 channel inhibition, primary screen; O95180; Cav3.2-expressing cells, Fluo-4 calcium fluorescence FDSS; hits give low values; B-score at 10 µM; hit rate 4% among 100,000;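 active means single-dose well whose peak fluorescence ratio is a statistical outlier from its plate by either plate-standardised score or position-corrected B-score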
CYP2C9 inh – inhibitors of human CYP2C9. P11712. CYP2C9 Supersomes, luciferin-H conversion, luminescence. inhibition, % at 5 µM. hit rate 20% among 96,000. AID 777;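 active means blocking of liver enzyme CYP2C9 beyond about 50% at 5 µM, limit read from the data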
Each line names hits and unclear results; the compound was inactive in the other large screens. Shown are actives, neighbours in structure and some others; about 27% of the full set was active somewhere.

O=C(OCc1nc2ccc(Cl)cc2n1CCO)c1ccc2c(c1)OCO2	none
O=C(NCc1ccc2c(c1)OCO2)c1cccc(Cl)c1	CYP2C19 inh 98
CCC(C)(C)C(=O)Nc1ccc(OC)cc1[N+](=O)[O-]	none
COc1ccccc1N1CCN(C(=O)CCNS(=O)(=O)c2ccc(Br)s2)CC1	Cav3 T inh -4.7, CYP2C9 inh 80
C=CCn1c(SCC(=O)c2ccc(NS(=O)(=O)c3ccccc3)cc2)nnc1-c1cccs1	CYP2C19 inh 58, CYP2C9 inh 97
CCOc1cc(C=C(C(=O)OC)C(=O)OC)ccc1OCc1ccc([N+](=O)[O-])cc1	none
Cc1ccc(C)c2[nH]c(=O)c(CN(Cc3ccco3)S(=O)(=O)c3ccc4c(c3)OCCO4)cc12	CYP2C19 inh 75, CYP2C9 inh 67
Cn1cnc2cc(OC(=O)c3ccccc3)ccc21	none
COc1nc(C)nc2c1ccc1ccccc12	none (no result: CYP2C9 act, CYP2C19 inh, CYP2C19 act, CYP2C9 inh)
O=C(NCc1ccco1)C1CC(c2cc(C(F)(F)F)cc(C(F)(F)F)c2)=NO1 (stereo not given)	none (no result: CYP2C9 act, CYP2C19 inh, CYP2C19 act, CYP2C9 inh)
CCOC(=O)N1CCC(NC(=O)CCc2c(C)nc3c(c(C)nn3C(C)(C)C)c2C)CC1	CYP2C19 inh 64, CYP2C9 inh 82
COc1ccc(CCNC(=O)CSc2nc3ccccc3o2)cc1	CYP2C19 inh 92, CYP2C9 inh 99
Cc1c(Br)cc(C(=O)OC2CCN(C)CC2)c(C)c1C	CYP2C9 act 2.3
Cc1cc(NC(=O)C2CCCN(S(=O)(=O)c3cnc[nH]3)C2)ccc1Br (stereo not given)	CYP2C19 inh 97, CYP2C9 inh 94
COc1ccccc1NC(=O)CC1C(=O)Nc2c1c(=O)n(C)c(=O)n2C (stereo not given)	CYP2C9 inh 58
CCOC(=O)c1c(N)sc(=S)c2c1CCC2	none
O=C1CC(=O)C(n2cncn2)C(c2ccc(Cl)cc2Cl)C1 (stereo not given)	CYP2C9 inh 74
FC(F)(F)c1nc2nncn2c2c1CCCCC2	none
CCN(CCCNC(=O)CCc1nc(-c2ccc(C)cc2)no1)c1cccc(C)c1	Cav3 T inh -8.1, CYP2C9 inh 52
O=c1c2cn[nH]c2[nH]c(=S)n1-c1ccccc1F	none (no result: CYP2C9 act, CYP2C19 inh, CYP2C19 act, CYP2C9 inh)
COc1cccc(NC(=O)Cn2cnc3sc(C)c(S(=O)(=O)N4CCCCC4)c3c2=O)c1	CYP2C9 inh 66
CCOC(=O)Cc1c(C)nc2c(-c3cccc(Br)c3)c[nH]n2c1=O	Cav3 T inh -5.8, CYP2C9 inh 74
CCOC(=O)C1CCN(C(=O)c2cccnc2)CC1	none
COc1ccccc1NC(=O)CN1CCN(CC(=O)Nc2ccc3c(c2)OCCO3)CC1	CYP2C19 inh 94.3
Cc1n[nH]c(=O)nc1NCCc1ccccc1	none
CN(C)c1nc(N)nc(CSc2nnnn2C)n1	none
O=C(c1ccc(=O)n(Cc2ccc(Cl)c(Cl)c2)c1)N1CCOCC1	none
COc1cccc(-n2nnnc2SCC(=O)Nc2cccc(NC(C)=O)c2)c1	CYP2C9 inh 50
COc1cc(C(=O)NCCC(=O)NC2CCCCCCC2)cc(OC)c1OC	CYP2C19 inh 83
c1ccc(Oc2nc(N3CCOCC3)nc(N3CCOCC3)n2)cc1	none
Cc1cc(C)cc(-n2nnnc2SCC(=O)Nc2cccc(NC(=O)c3ccco3)c2)c1	none
CCOc1ccc(NC(=O)CN(C)c2ccc(S(=O)(=O)N(C(C)C)C(C)C)cn2)cc1OCC	CYP2C9 inh 57
N#Cc1c(Nc2ccccc2)c(C=NCCN2CCOCC2)c[nH]c1=O	CYP2C19 inh 73
O=S(=O)(NCc1ccco1)N1CCOCC1	none
O=C(COc1ccc2ccccc2c1Br)NNC(=O)Nc1ccccc1	none
O=S(=O)(Cc1ccccc1)N1CCc2ccccc21	CYP2C19 inh 69
Cc1cc(C)c2c(N)c(C(=O)N3CCCCCC3)sc2n1	CYP2C19 inh 51
CCc1nc(SCc2cccnc2)c(C#N)cc1C	CYP2C19 inh 57
O=C(Cn1nnc(-c2cccc(C(F)(F)F)c2)n1)N1CCOCC1	CYP2C9 act 3.3
CCOC(=O)/C(C#N)=C1/SC(CC)C(=O)N1c1ccc(Br)cc1 (stereo not given)	CYP2C19 inh 78.4
CCCS(=O)(=O)N1CCC(C(=O)N2CCc3ccccc3C2)CC1	none

Compound activity deposited in PubChem BioAssay by several laboratories.
